RBX1-CUL1 inh: inhibitors of human ROC1-CUL1 ubiquitin ligase activity | P62877+Q13616 | in vitro K48 di-Ub FRET, acceptor:donor ratio, 45 min | inhibition, % at 10 µM | 140,000 compounds, 0.6% hits | AID 1347404; in the data active means inhibition above about 25%
Target sequence (P62877 whole entry, looked up): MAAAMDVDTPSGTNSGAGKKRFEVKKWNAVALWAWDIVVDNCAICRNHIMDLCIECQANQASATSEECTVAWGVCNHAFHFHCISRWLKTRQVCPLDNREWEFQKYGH
Target sequence (Q13616 whole entry, looked up): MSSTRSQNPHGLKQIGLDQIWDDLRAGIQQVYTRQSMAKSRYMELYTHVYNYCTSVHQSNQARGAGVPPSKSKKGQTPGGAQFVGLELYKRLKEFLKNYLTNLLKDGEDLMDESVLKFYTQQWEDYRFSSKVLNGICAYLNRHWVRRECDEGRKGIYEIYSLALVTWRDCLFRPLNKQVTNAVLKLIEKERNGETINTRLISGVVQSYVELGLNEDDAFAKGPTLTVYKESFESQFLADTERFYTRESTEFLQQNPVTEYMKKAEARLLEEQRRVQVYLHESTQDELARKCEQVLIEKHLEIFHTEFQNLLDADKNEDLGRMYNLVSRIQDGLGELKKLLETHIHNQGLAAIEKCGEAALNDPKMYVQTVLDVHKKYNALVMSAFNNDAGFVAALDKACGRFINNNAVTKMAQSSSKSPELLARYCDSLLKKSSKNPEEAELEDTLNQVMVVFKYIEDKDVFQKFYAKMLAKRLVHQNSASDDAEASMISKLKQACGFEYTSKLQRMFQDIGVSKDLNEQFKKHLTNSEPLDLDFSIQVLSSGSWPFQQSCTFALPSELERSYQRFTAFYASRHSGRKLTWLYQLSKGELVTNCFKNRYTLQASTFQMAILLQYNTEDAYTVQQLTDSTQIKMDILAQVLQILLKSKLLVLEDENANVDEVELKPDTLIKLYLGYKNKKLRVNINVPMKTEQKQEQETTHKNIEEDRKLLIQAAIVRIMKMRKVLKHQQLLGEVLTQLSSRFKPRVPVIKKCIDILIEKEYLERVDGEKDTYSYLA
Numbers stand for hits; i = inactive. Only a selection was taken, and hits are over-represented in it overall.

SMILES | RBX1-CUL1 inh
CCOc1cc(/C=C2\C(=O)NN(c3ccccc3)C2=O)cc(Cl)c1OCc1ccc(Cl)cc1 | i
CCN1CCN(Cc2c(C)[nH]c3ccc(F)cc3c2=O)CC1 | i
CCC(=O)Nc1cccc(Oc2ccc3c(c2)C(=O)N(c2ccccc2)C3=O)c1 | i
Cc1ccc(C(=O)c2sc3nc4c(c(-c5cccnc5)c3c2N)CCC4)cc1 | i
O=C1C(Cl)=C(N2CCN(Cc3ccccc3)CC2)C(=O)c2ccccc21 | 104.4
Cc1ccccc1C(=O)N1CCN(c2ccc(NC(=O)c3ccccc3Br)cc2)CC1 | i
O=C1N(Cc2cccc(F)c2F)CCCC1(O)CNCC1CCCCC1 (stereo not given) | i
O=C(Nc1nnc(S(=O)(=O)N2CCCCCC2)s1)c1ccccc1 | i
O=C(Nc1sc2c(c1C(=O)O)CCCCC2)c1ccccc1 | i
O=C1Nc2ccccc2C(=O)C1Sc1ccccc1 (stereo not given) | i
CCC(CC)C(=O)N1CCN(Cc2cccc(F)c2)CC1 | i
Cc1cc(/C=C2\C(=O)NC(=S)N(c3cccc(F)c3)C2=O)c(C)n1-c1cccnc1 | 77.6
CC(C(=O)OCC(=O)c1ccc(-c2ccccc2)cc1)N1C(=O)c2c(Cl)c(Cl)c(Cl)c(Cl)c2C1=O (stereo not given) | i
COc1cc(/C=C2\C(=O)NN(c3ccccc3)C2=O)cc(Cl)c1OCCOc1ccc(Cl)c(C)c1 | i
COc1cccc(NC(=O)CCNC(=O)Cn2cnc3ccccc3c2=O)c1 | i
COc1ccc(/C(C)=N\NS(C)(=O)=O)c(OC)c1 | i
CN=C1CC=CC=C(C(=O)/C=C/c2cccc(Oc3ccccc3)c2)C1=O | 104.3
COc1ccccc1/C=C/C(=O)C1C=C(Br)C=CC(=O)C1=O (stereo not given) | i
Cc1cc2nc3c(=O)n(C)c(=O)n(C)c3nc2cc1N=CN(C)C | i
Cc1ccccc1/C=C/C(=O)C1C=C(Br)C=C(Br)C(=O)C1=O (stereo not given) | 53.7
CCOC(=O)c1nn(-c2ccccc2C(=O)O)c(=O)c2c(N)sc(Br)c12 | 33
O=C1C(Cl)=C(N2CCN(S(=O)(=O)c3ccc(Cl)cc3)CC2)C(=O)c2ccccc21 | i
CCOc1cc(/C=C2\C(=O)NN(c3ccccc3)C2=O)cc(Cl)c1OCCOc1ccc(C)cc1C | i
COC(=O)c1ccc(/C=C2\SC(=S)N(CO)C2=O)cc1 | i
Cc1ccc(C)c2c1C(=O)c1c(C)ccc(C)c1-2 | i
SMILES | RBX1-CUL1 inh
O=C(/C=C\c1ccco1)Nc1cccc(C(=O)Nc2cccc(O)c2)c1 | i
Cc1ccc(-c2nn3c(-c4ccc(C)cc4)nnc3c3ccccc23)cc1 | i
O=C1COc2ccc(S(=O)(=O)NCC3CCCO3)c3c2N1CCC3 (stereo not given) | i
COc1ccc(/C=C2\SC(=Nc3cccc(Cl)c3C)NC2=O)c(OC)c1 | i
C=CCN1C(=O)NC(=O)/C(=C\c2ccc(-c3cc(Cl)ccc3Cl)o2)C1=O | 97.5
COC(=O)c1ccc(/C=C2\SC(=S)N(CCCCCC(=O)O)C2=O)cc1 | 80.7
CCOc1cc(/C=C2\SC(=Nc3cccc(Cl)c3C)NC2=O)cc(Br)c1OC | i
Cc1c(C(C)NCc2cccc3nonc23)cnn1-c1ccc(F)cc1F (stereo not given) | i
O=c1cc(C(F)(F)F)nc(N2CCN(Cc3ccccc3)CC2)[nH]1 | i
O=C1NN=C2N=C(C(F)(F)F)C=C(C(F)(F)F)C12 (stereo not given) | 97.4
Cc1cc(/C=C2\SC(=Nc3ccccc3)NC2=O)c(C)n1-c1cc(C(=O)O)cc(C(=O)O)c1 | 69
O=C(COc1ccc(Br)cc1/C=C1/C(=O)ON=C1c1ccccc1)Nc1ccccc1 | 42.7
COc1cc2c(c(OC)c1)C(=O)C2 | i
O=C(NCCc1ccc(F)cc1)c1cn(C2CCCC2)cc(C(=O)N2CCCCC2)c1=O | i
CC(=O)N1c2ccccc2N=C2CC(c3ccc(F)cc3)CC(=O)C2C1c1ccc(C#N)cc1 (stereo not given) | i
C=CCN1C(=O)/C(=C/c2cc(Br)cc(OC)c2OC)C(=O)NC1=S | i
CC1CCN(S(=O)(=O)c2ccc(NC(=O)CCCc3ccccc3)cc2)CC1 | i
O=C(Nc1c(-c2ccccc2)nc2ccccn12)c1cc2cc(Br)ccc2oc1=O | i
COc1ccc(C(=O)c2cc(C)ccc2OC)cc1 | i
COc1ccc(CCn2c(O)cc3nn(-c4nc5ccccc5s4)c(=O)c-3c2C)cc1 | 79.5
CCOc1cc(/C=C2\C(=O)NN(c3ccc(I)cc3)C2=O)ccc1O | i
CCCN1CCC(NC(=O)c2ccc(C)cc2)CC1 | i
CCOc1ccc(C2CC(=O)NC3=C2C(=O)CCC3)cc1Cl (stereo not given) | i
O=C(CSc1ccc(Cl)cc1)Nc1ccc(N2CCN(C(=O)c3cccs3)CC2)cc1 | i
CC(=O)c1ccc(NS(=O)(=O)c2cnc(N)nc2)cc1 | i
SMILES | RBX1-CUL1 inh
Cc1ccc2oc(-c3ccc(C)c(NC(=O)c4ccc(C(C)(C)C)cc4)c3)nc2c1 | i
COc1cc(/C=C2/C(=O)NN(c3ccccc3)C2=O)cc(Br)c1OC(C)=O | i
Cn1c(=O)oc2cc(S(=O)(=O)N3CCCC(C(=O)N4CCN(c5ccccc5F)CC4)C3)ccc21 (stereo not given) | i
COc1ccc(CNC(=O)c2nn3c(C(F)(F)F)cc(-c4ccc(Br)cc4)nc3c2Br)cc1 | i
O=C(CSc1nccn1Cc1ccccc1)NCc1ccccc1Cl | i
O=C(NC1CCCC1)c1ccc(CSc2nc3ccncc3n2Cc2cccc(F)c2)cc1 | i
CCOc1cc(/C=C2\C(=O)NN(c3ccc(C)c(C)c3)C2=O)ccc1O | i
Cc1cc(C)c(NC(=O)Nc2ccc(F)cc2)c(Cl)c1 | i
Cc1ccc(/C=C2\C(=O)Nc3ccc(Br)cc32)cc1C | i
COc1ccc(C)cc1NC(=O)Cn1c(=O)c(C(F)(F)F)nc2ccccc21 | i
Cc1oc(-c2ccccc2NS(C)(=O)=O)nc1CN(C)Cc1ccc(CN2CCCCC2)s1 | i
Fc1ccc(-c2n[nH]c(=S)n2-c2ccccc2)cc1 | 36.0
Cc1cc(Sc2ccc(F)cc2)nc(Sc2ccc(F)cc2)n1 | i
CCCNCc1ccc(-c2ccc(OC)c(Cl)c2)o1 | i
CCOc1cc(/C=C2\C(=O)NN(c3ccc(C)c(Cl)c3)C2=O)c(Br)c(Br)c1O | 100.1
CCc1cccc2c(/C=C3\C(=O)NC(=S)N(Cc4ccco4)C3=O)cn(CC(N)=O)c12 | 74
CN(C)Cc1ccc(CSCCNc2cc(C3CCNCC3)ncn2)o1 | i
COc1ccc(NC(=O)CN2C(=O)CCc3cc(S(=O)(=O)N4CCOCC4)ccc32)cc1Cl | i
COc1ccc(N2CCN(S(=O)(=O)Cc3ccccc3F)CC2)cc1 | i
CN1C(=O)C(=NC2CCCCC2)C2c3ccccc3C(=O)c3cccc1c32 (stereo not given) | i
CCOC(=O)c1nn(-c2ccccc2)c(=O)c2c(N)scc12 | i
CCOc1cc(/C=C2\C(=O)NN(c3ccccc3)C2=O)cc(Br)c1OCc1ccc(C)cc1 | i

Screening results: PubChem, Pan Lab, Icahn School of Medicine at Mount Sinai
